In PubChem BioAssay (NCATS):
Results filed as inconclusive are left out. Activity calls are given as the source filed them. Calls follow the shape of the dose curve; as a rule, active = well fitted curve in the direction sought with a large enough effect; inconclusive = small, poorly fitted or top-dose-only effect, or another doubt; inactive = no such curve, though single readings can be large; an effect the other way counts as inactive or inconclusive. *1 amine or outer side, *2 acyl side, *3 side chain or, on linkers, in order; H or OH if unused. Where a SMILES comes first, the peptide text is derived from it. [ ]: non-standard residue; d: D form. X5 = CC(CC(O[*:1])C(=O)[*:2])C(=O)O; NMeV = CN[CH](C(=O)O)C(C)C; NMeA = CN[CH](C)C(=O)O; βAla = NCCC(=O)O

Assays:
[1] = system: Zika virus NS2B-NS3 protease (unlinked complex); assay: Primary screen GU Rhodamine qHTS for Zika virus inhibitors: Unlinked NS2B-NS3 protease assay (AID 1347159); also: % is scaled to controls: 0 for no effect and ±100 for the full control effect; nearly all actives have a fitted effect of over 60% in size
In short: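 Noncovalent NS2B hydrophilic domain/NS3 protease complex (25 nM final) in 10 mM Tris-HCl pH 8.0, 0.01% Tween 20, preincubated 15 min with compounds (up to 114 microM), then 1.5 microM Rhodamine110 substrate. Fluorescence change over 15 min fitted to 4-parameter Hill.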

[2] = target: Calcium and integrin-binding protein 1 (Homo sapiens) (UniProt Q99828); assay: Primary qHTS for Identification of Calcium Integrin Binding Protein 1 (CIB1) Competitor (AID 1508620);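 also: GST tagged CIB1 binding a fluorescein labelled alphaIIb integrin peptide tracer; top concentration of the series differs between compounds; % is scaled to controls: 0 for no effect and ±100 for the full control effect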
Sequence of Calcium and integrin-binding protein 1 (Homo sapiens) (Q99828 whole entry, looked up): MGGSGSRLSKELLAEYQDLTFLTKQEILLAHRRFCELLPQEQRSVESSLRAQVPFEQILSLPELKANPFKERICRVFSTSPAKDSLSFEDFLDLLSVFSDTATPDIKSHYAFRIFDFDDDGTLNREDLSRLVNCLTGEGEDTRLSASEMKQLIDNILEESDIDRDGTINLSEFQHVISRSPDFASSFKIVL
In short: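 Fluorescence polarization competition: CIB1-GST (1 uM final) preincubated with compound 15 min at room temperature, then FITC-labeled alphaIIb peptide (100 nM final) added for another 15 min. Polarization read at Ex 480/Em 540.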

[3] = target: Glutathione peroxidase 1 (Homo sapiens) (UniProt P07203); assay: Primary qHTS Assay for Inhibitors of Recombinant Selenoprotein Glutathione Peroxidase 1 (GPX1) (AID 1845191); also: nearly all actives have a fitted effect of over 65% in size; as to activity, negative = inhibition: % is scaled to controls: 0 for no effect and ±100 for the full control effect
Sequence of Glutathione peroxidase 1 (Homo sapiens) (P07203 whole entry, looked up): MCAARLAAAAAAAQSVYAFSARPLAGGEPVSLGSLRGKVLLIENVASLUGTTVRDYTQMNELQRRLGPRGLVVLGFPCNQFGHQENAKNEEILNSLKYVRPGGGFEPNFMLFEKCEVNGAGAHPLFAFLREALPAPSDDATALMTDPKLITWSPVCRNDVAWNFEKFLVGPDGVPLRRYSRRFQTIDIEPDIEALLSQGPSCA
In short: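 Recombinant GPX1 (10 nM final) was preincubated with compound for 30 min at room temperature, then reacted with 1 mM GSH, 0.5 mM CHP, 0.5 mM NADPH and 100 nM glutathione reductase; NADPH fluorescence (340/450 nm) was read at 0 and 15 min.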

[4] = target: Phospholipid hydroperoxide glutathione peroxidase GPX4 (Homo sapiens) (UniProt P36969); assay: Primary qHTS Assay for Inhibitors of Recombinant Selenoprotein Glutathione Peroxidase 4 (GPX4) (AID 1845192); also: % is scaled to controls: 0 for no effect and ±100 for the full control effect; nearly all actives have a fitted effect of over 65% in size
Sequence of Phospholipid hydroperoxide glutathione peroxidase GPX4 (Homo sapiens) (P36969 whole entry, looked up): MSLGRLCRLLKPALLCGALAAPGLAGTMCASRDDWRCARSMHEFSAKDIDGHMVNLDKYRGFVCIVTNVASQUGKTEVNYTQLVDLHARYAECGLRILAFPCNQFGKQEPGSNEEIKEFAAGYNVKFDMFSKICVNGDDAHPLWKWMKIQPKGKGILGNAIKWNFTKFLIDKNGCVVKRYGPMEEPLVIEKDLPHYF
In short: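 GR-coupled readout: 100 nM GR, 1 mM GSH, 0.5 mM NADPH; NADPH fluorescence (ex 340/em 450 nm) read at t=0 and after 15 min RT. GPX4 200 nM, preincubated 30 min with compound; substrate 0.5 mM CHP.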

[5] = target: Luciferin 4-monooxygenase (Photinus pyralis) (UniProt P08659); assay: Primary firefly luciferase (FLuc) qHTS assay for identification of artifact compounds. (AID 1845220); conditions: outcome: dose series up to 54.1 µM unless noted; also: nearly all actives have a fitted effect of over 60% in size;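 as to activity change, negative = inhibition: plate controls were DMSO vehicle for no effect and no enzyme for full effect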
In short: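 In this counter-screen for luciferase artifacts, test compounds met substrate (10 uM each luciferin and ATP) before 10 nM enzyme started the reaction. Light output was measured 5 min later.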

[6] = Primary fluorescence-based thiol-reactive (MSTI) qHTS assay for identification of artifact compounds. (AID 1845221);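 also: thiol-reactive compounds lower the probe fluorescence signal; nearly all actives have a fitted effect of over 65% in size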
In short: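 MSTI probe at 4 uM final in 2% DMSO/PBS pH 7.4; compounds, 1 h at room temperature in dark. Fluorescence Ex/Em 525/598 nm, normalised to Acetyl-MSTI and MSTI, fitted to 4-parameter Hill.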

[7] = system: Nanoluciferase (engineered Oplophorus gracilirostris luciferase); assay: Primary Nanoluciferase (NLuc) qHTS assay for identification of artifact compounds. (AID 1845222);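 also: NLuc secreted into diluted conditioned medium of S16 cells; 0% = DMSO and -100% = no enzyme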
In short: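 Using secreted nanoluciferase in S16 culture medium (0.22 um filtered, 1:55 dilution), compounds were preincubated 15 min at RT. Signal was generated with Nano-Glo reagent (1:100) over 5 min.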

[8] = Primary redox qHTS assay for identification of artifact compounds. (AID 1845223);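 also: 0% = DMSO and 100% = reference compound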
In short: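 Amplex Red (25 uM) and HRP (250 mU/mL) in HBSS, with compounds for 15 min, then 250 uM DTT for 30 min, room temperature, dark. Fluorescence 525/598 nm read; normalized to DMSO and 10 uM DA3003; Hill fit.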

HaCat = assay: Cytotoxic Profiling of Annotated Libraries Using Quantitative High-Throughput Screening (AID 1296008); conditions: Five cell lines viability, CellTiter-Glo ATP luminescence, 48-72 h; max response: stronger effect = lower value; also: nearly all actives have a fitted effect of over 60% in size; also: potency is read from the fitted curve at half-maximal effect; as to max response: % is scaled to controls: 0 for no effect and ±100 for the full control effect
In short: (§1)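 Compounds were pin-transferred onto cells and incubated 48 or 72 hr at 37 degree Celsius, 95% humidity. CellTiter-Glo was added, plates sat 10 min at room temperature, then ATP-coupled luminescence was imaged as the viability read-out.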

NIH3T3 = assay: as above; conditions: Five cell lines viability, CellTiter-Glo ATP luminescence, 48-72 h; max response: stronger effect = lower value
In short: as §1

C33A = assay: Primary qHTS to identify gynecologic anti-cancer compounds using libraries of approved drugs and bioactive compounds (AID 1345084); conditions: Gynecologic cancer cell panel viability, ATPlite luminescence, 48 h; series mostly up to 57.5 µM; also: nearly all actives have a fitted effect of over 55% in size; also: potency is read from the fitted curve at half-maximal effect; as to activity change, negative = cytotoxicity: % is scaled to controls: 0 for no effect and ±100 for the full control effect
In short: (§2)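 Cells, 1,000 per well, plated 16 h, then exposed 48 h at 37 C to compounds. Viability by ATPlite luminescence after 15 min at room temperature.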

CASKI = assay: as above; conditions: Gynecologic cancer cell panel viability, ATPlite luminescence, 48 h; series mostly up to 57.5 µM
In short: as §2

Es-2 = assay: as above; conditions: Gynecologic cancer cell panel viability, ATPlite luminescence, 48 h; series mostly up to 57.5 µM
In short: as §2

Hek293T = assay: as above; conditions: Gynecologic cancer cell panel viability, ATPlite luminescence, 48 h, control line for the selectivity index; series mostly up to 57.5 µM
In short: as §2

JEG-3 = assay: as above; conditions: Gynecologic cancer cell panel viability, ATPlite luminescence, 48 h; series mostly up to 57.5 µM
In short: as §2

OV90 = assay: as above; conditions: Gynecologic cancer cell panel viability, ATPlite luminescence, 48 h; series mostly up to 57.5 µM
In short: as §2

PA-1 = assay: as above; conditions: Gynecologic cancer cell panel viability, ATPlite luminescence, 48 h; series mostly up to 57.5 µM
In short: as §2

Tov-21-G = assay: as above; conditions: Gynecologic cancer cell panel viability, ATPlite luminescence, 48 h; series mostly up to 57.5 µM
In short: as §2

Tov112D = assay: as above; conditions: Gynecologic cancer cell panel viability, ATPlite luminescence, 48 h; series mostly up to 57.5 µM
In short: as §2

[9] = system: Zika virus NS2B-NS3 protease (linked construct); assay: Primary screen NINDS Rhodamine qHTS for Zika virus inhibitors (AID 1347160); also: nearly all actives have a fitted effect of over 55% in size
In short: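 Purified NS2B-NS3 protease with the NS2B hydrophilic domain joined by a flexible linker (25 nM) in 10 mM Tris-HCl pH 8.0, 0.01% Tween 20, preincubated 15 min at RT with compound; Rhodamine110 peptide substrate 1.5 µM; fluorescence change over 15 min; 4-parameter Hill fit.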

Clc1ccc([C@]23CNC[C@H]2C3)cc1Cl
inactive: Potency [1] | Potency [2] | Potency [3] | Potency [4] | outcome [5] | Potency [6] | Potency [7] | Potency [8] | outcome (HaCat) | max response (NIH3T3) 1.31% | Potency (C33A) | Potency (CASKI) | Potency (Es-2) | Potency (Hek293T) | Potency (JEG-3) | Potency (OV90) | Potency (PA-1) | Potency (Tov-21-G) | Potency (Tov112D)

CC(=O)C1CCC2C3CCC4C[C@@H](O)CCC4(C)C3CCC12C (stereo partly drawn)
inactive: Potency [1] | Potency [2] | Potency [3] | Potency [4] | outcome [5] | Potency [6] | Potency [7] | Potency [8] | max response (HaCat) -9.42% | outcome (NIH3T3) | Potency (C33A) | Potency (CASKI) | Potency (Es-2) | Potency (Hek293T) | Potency (JEG-3) | Potency (OV90) | Potency (PA-1) | Potency (Tov-21-G) | Potency (Tov112D)

CC(=O)OC[C@]12[C@H](OC(C)=O)C(=O)[C@@H]3[C@@H](O)[C@@]14O[C@@]3(C)COC(=O)c1cccnc1[C@@H](C)[C@H](C)C(=O)O[C@@H]([C@H](OC(C)=O)[C@@H]2OC(C)=O)[C@]4(C)O
inactive: Potency [1] | Potency [9] | Potency [2] | Potency [3] | Potency [4] | outcome [5] | Potency [6] | Potency [8] | outcome (HaCat) | max response (NIH3T3) 0.381% | Potency (C33A) | Potency (CASKI) | Potency (Es-2) | Potency (Hek293T) | Potency (JEG-3) | Potency (OV90) | Potency (Tov-21-G) | Potency (Tov112D)

CCOP(=O)(OCC)Oc1ccc2c(C)cc(=O)oc2c1
inactive: Potency [9] | Potency [3] | outcome [5] | Potency [6] | Potency [7] | Potency [8] | max response (HaCat) -15.5% | max response (NIH3T3) -21.6% | Potency (C33A) | Potency (CASKI) | Potency (Es-2) | Potency (OV90) | Potency (PA-1) | Potency (Tov-21-G) | Potency (Tov112D)

O=C(N[C@H]1CN2CCC1CC2)c1cc2cccc(Cl)c2s1
inactive: Potency [1] | Potency [2] | Potency [3] | Potency [4] | outcome [5] | Potency [6] | Potency [7] | Potency [8] | max response (HaCat) -4.19% | Potency (C33A) | Potency (CASKI) | Potency (Es-2) | Potency (Hek293T) | Potency (JEG-3) | Potency (OV90) | Potency (PA-1) | Potency (Tov-21-G) | Potency (Tov112D)

CCC(C)C1NC(=O)C2CCCN2C(=O)C(CC(C)C(=O)O)OC(=O)CCNC(=O)C(C)N(C)C(=O)C(C(C)C)N(C)C1=O (stereo not drawn) (cyclo([X5]PI[NMeV][NMeA][βAla]); configuration not given here)
inactive: Potency [1] | Potency [9] | Potency [2] | Potency [3] | Potency [4] | outcome [5] | Potency [6] | Potency [7] | Potency [8] | max response (HaCat) 4.66% | max response (NIH3T3) 3.88% | Potency (C33A) | Potency (CASKI) | Potency (Es-2) | Potency (Hek293T) | Potency (JEG-3) | Potency (OV90) | Potency (PA-1) | Potency (Tov-21-G) | Potency (Tov112D)

C[C@]12CC[C@@H](O[C@@H]3O[C@H](CO)[C@@H](O)[C@H](O)[C@H]3O)C[C@@]1(O)CCC1C2CC[C@]2(C)[C@@H](C3=CC(=O)OC3)CC[C@]12O (stereo partly drawn)
inactive: Potency [1] | Potency [9] | Potency [2] | Potency [3] | Potency [4] | outcome [5] | Potency [7] | Potency [8] | outcome (NIH3T3)
active: Potency (HaCat) 1000 nM | Potency (C33A) 199 nM | Potency (Es-2) 355 nM | Potency (Hek293T) 199 nM | Potency (OV90) 1120 nM | Potency (PA-1) 355 nM | Potency (Tov-21-G) 178 nM | Potency (Tov112D) 112 nM

C=C[C@H]1CN2CCC1C[C@H]2[C@H](O)c1ccnc2ccccc12 (stereo partly drawn)
inactive: Potency [1] | Potency [9] | Potency [4] | outcome [5] | Potency [6] | Potency [7] | Potency [8] | max response (HaCat) -26.7% | max response (NIH3T3) -5.71% | Potency (C33A) | Potency (CASKI) | Potency (Es-2) | Potency (Hek293T) | Potency (JEG-3) | Potency (OV90) | Potency (PA-1) | Potency (Tov-21-G) | Potency (Tov112D)

C/C=C(\C)C(=O)OC1C2C3(C)CCC(OC4CC(OC)C(OC5OC(C)C(O)C(OC)C5O)C(C)O4)CC3CCC23OC32CCC(C(C)=O)C2(C)C1OC(=O)/C(C)=C/C (stereo not drawn)
inactive: Potency [1] | Potency [9] | Potency [2] | Potency [4] | activity change, negative = inhibition [5] 0.886% [at 11.6 µM] | activity change, negative = thiol reactive [6] 84.6% [at 11.5 µM] | activity, negative = inhibition [7] 2.09% [at 11.6 µM] | redox activity (% of DA3003) [8] 18.3% [at 11.5 µM] | outcome (HaCat) | max response (NIH3T3) -16.5% | activity change, negative = cytotoxicity (C33A) 10.6% [at 11.6 µM] | activity change, negative = cytotoxicity (CASKI) -3.16% [at 11.6 µM] | activity change, negative = cytotoxicity (Es-2) -0.14% [at 11.6 µM] | activity change, negative = cytotoxicity (Hek293T) 2.72% [at 11.6 µM] | activity change, negative = cytotoxicity (JEG-3) 7.67% [at 11.6 µM] | activity change, negative = cytotoxicity (OV90) 2.67% [at 11.6 µM] | activity change, negative = cytotoxicity (PA-1) 2.59% [at 11.6 µM] | activity change, negative = cytotoxicity (Tov-21-G) -0.804% [at 11.6 µM] | activity change, negative = cytotoxicity (Tov112D) -1.3% [at 11.6 µM]

COC1(C[S@@](=O)c2ccccc2)CCN(CCc2c[nH]c3ccc(F)cc23)CC1
inactive: Potency [1] | Potency [9] | Potency [2] | Potency [3] | Potency [4] | outcome [5] | Potency [6] | Potency [7] | Potency [8] | max response (HaCat) 3.53% | max response (NIH3T3) 1.71% | Potency (C33A) | Potency (CASKI) | Potency (Es-2) | Potency (Hek293T) | Potency (JEG-3) | Potency (OV90) | Potency (PA-1) | Potency (Tov-21-G) | Potency (Tov112D)

Oc1ccc2c(c1)C13CCCC[C@H]1[C@@H](C2)N(CC1CCC1)CC3
inactive: Potency [9] | Potency [2] | Potency [3] | outcome [5] | Potency [6] | Potency [7] | Potency [8] | outcome (HaCat) | max response (NIH3T3) -7.5% | Potency (C33A) | Potency (CASKI) | Potency (Hek293T) | Potency (JEG-3) | Potency (Tov-21-G) | Potency (Tov112D)

C[C@H]1CN(CC[C@H](O)C2CCCCC2)CC[C@@]1(C)c1cccc(O)c1
inactive: Potency [1] | Potency [9] | Potency [2] | Potency [3] | Potency [4] | outcome [5] | Potency [6] | Potency [7] | Potency [8] | max response (HaCat) 3.77% | max response (NIH3T3) -4.6% | Potency (C33A) | Potency (CASKI) | Potency (Es-2) | Potency (Hek293T) | Potency (JEG-3) | Potency (OV90) | Potency (PA-1) | Potency (Tov-21-G) | Potency (Tov112D)
